In the supplement of paper PMC4166925:
± gives the standard deviation of the averaged measurements. Whole data set: some 33,000 sequences, median “E-score (dimensionless, -0.5 to 0.5)” near -0.046, cut for the highest 2% near 0.36. Only a selection was taken, and the highest values are over-represented in it overall.

Tested on: T1, SpTbr T-box DNA-binding domain (GST fusion)
T1 sequence: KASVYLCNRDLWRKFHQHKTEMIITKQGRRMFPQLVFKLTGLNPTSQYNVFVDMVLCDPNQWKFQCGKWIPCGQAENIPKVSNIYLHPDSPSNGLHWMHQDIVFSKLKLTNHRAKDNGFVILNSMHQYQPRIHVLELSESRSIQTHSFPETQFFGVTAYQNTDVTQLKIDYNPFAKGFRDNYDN
Assay: PBM E-score of 8-mer (E-score (dimensionless, -0.5 to 0.5)); Tbr is Tbrain of the sea star Patiria miniata (Pm) or the sea urchin Strongylocentrotus purpuratus (Sp); higher = stronger binding preference
Conditions: the construct has about 5 more residues each side
Method: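 Universal protein-binding microarray (Agilent AMADID 016060, 60-bp probes with a 35-bp variable region) incubated with 200 nM GST-fused Strongylocentrotus purpuratus Tbr T-box DNA-binding domain (residues 362-554) in PBS pH 7.5. Scored for every ungapped 8-mer (given with its reverse complement) as E-score (range -0.5 to 0.5; >0.45 counts as bound) and Z-score of median probe intensity. Two replicate arrays (datasets 1 and 2).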
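Note: protein at 200 nM in PBS on universal double-stranded arrays.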

Row | Sequence | PBM E-score of 8-mer
1 | ATGGTGTG | 0.39 ± 0.023
2 | CTGTGACC | 0.142 ± 0.026
3 | CACTAGCG | 0.139 ± 0.072
4 | GGTGAGGA | 0.384 ± 0.0073
5 | CGCACTGC | 0.104 ± 0.0094
6 | AAGTGTCT | 0.292 ± 0.033
7 | GTAGGTGA | 0.379 ± 0.023
8 | CCTGACAG | 0.121 ± 0.0013
9 | CATTTTCA | 0.0656 ± 0.088
10 | AGTGTGGG | 0.399 ± 0.018
11 | AGACACCC | 0.156 ± 0.041
12 | CGCTTCAC | 0.235 ± 0.042
13 | GGCGTCAA | 0.412 ± 0.018
14 | ATCGCACG | 0.345 ± 0.027
15 | TACACCGA | 0.118 ± 0.1
16 | GATTTCAC | 0.332 ± 0.023
17 | TATGTGAA | 0.17 ± 0.07
18 | TAGTGACA | 0.417 ± 0.011
19 | GCAGTGGA | -0.261 ± 0.065
20 | CGTGGTCC | -0.204 ± 0.045
21 | ACTGTGAA | 0.413 ± 0.0064
22 | CCACACGG | 0.0912 ± 0.023
23 | GACAACAC | 0.385 ± 0.0048
24 | ATTGACAA | 0.298 ± 0.026
25 | CACCTGTC | 0.431 ± 0.019

Row | Sequence | PBM E-score of 8-mer
26 | AGCGACAC | 0.332 ± 0.022
27 | AGAAGACA | 0.0347 ± 0.065
28 | CGTTTTCC | -0.282 ± 0.054
29 | CAAGTGTA | 0.249 ± 0.051
30 | CTCGTCAC | 0.389 ± 0.024
31 | ATGACGGA | -0.139 ± 0.0034
32 | CAACTCTA | -0.0379 ± 0.031
33 | GGTCAACA | 0.114 ± 0.02
34 | ATACCCTG | -0.119 ± 0.008
35 | ACCACCAT | 0.108 ± 0.082
36 | ATATTAAT | -0.209 ± 0.078
37 | AAGTGAAG | 0.13 ± 0.049
38 | AGATGTTC | 0.0355 ± 0.018
39 | CCCAATGA | -0.198 ± 0.013
40 | GTGTCAGA | 0.387 ± 0.023
41 | CACACCTG | 0.479 ± 0.0072
42 | AAGCTTAC | -0.128 ± 0.056
43 | TCTTAACA | 0.214 ± 0.041
44 | GACCTTAC | -0.286 ± 0.0076
45 | AACACCAT | 0.377 ± 0.021
46 | AAACACCC | 0.1718 ± 0.0003
47 | CGTGCGCA | 0.155 ± 0.0026
48 | GTCCACAC | 0.385 ± 0.0075
49 | CCTGCGAA | 0.367 ± 0.0099
50 | CATCGCAA | -0.03 ± 0.019

Row | Sequence | PBM E-score of 8-mer
51 | CCTGACAC | 0.427 ± 0.01
52 | CACCTGGC | 0.389 ± 0.021
53 | TGCGCGAA | 0.349 ± 0.036
54 | ACGCGCGG | 0.229 ± 0.028
55 | GCAGTGCC | -0.102 ± 0.027
56 | GTCTAGAA | -0.242 ± 0.049
57 | GATCGTGA | 0.173 ± 0.054
58 | CATGAAAC | -0.146 ± 0.031
59 | GGGCGAGA | 0.222 ± 0.0041
60 | CGTGTTGA | 0.3014 ± 0.0019
61 | AATGTGGC | 0.219 ± 0.02
62 | CGTGAACC | 0.353 ± 0.018
63 | GCGAGAGA | 0.203 ± 0.061
64 | AAGCGTGA | 0.415 ± 0.01
65 | CCCAACGG | -0.055 ± 0.1
66 | AGTTGTCG | 0.293 ± 0.033
67 | CGCATAGA | -0.0202 ± 0.12
68 | GCTCCTAC | 0.0646 ± 0.0047
69 | TAGGCGAA | 0.0827 ± 0.01
70 | AGGCGTTA | 0.434 ± 0.018
71 | CACACCCG | 0.448 ± 0.016
72 | ATCGCGAG | 0.255 ± 0.0054
73 | ACACATCT | 0.31 ± 0.029
74 | AGCTGTGA | 0.393 ± 0.0083
75 | AGATGTTG | 0.0448 ± 0.039

Row | Sequence | PBM E-score of 8-mer
76 | CCGACACA | 0.36 ± 0.022
77 | AACCTACC | -0.182 ± 0.056
78 | ATCTGCCG | -0.21 ± 0.071
79 | AGTTGACG | 0.226 ± 0.0068
80 | CTGTGACA | 0.31 ± 0.011
81 | TCGCGAGA | 0.367 ± 0.01
82 | CGCCAGCC | 0.0479 ± 0.008
83 | AAAGGTGG | 0.0801 ± 0.026
84 | CTGCGAAC | 0.365 ± 0.0088
85 | CGATGGAG | -0.131 ± 0.032
86 | AAGTGTCC | 0.2466 ± 0.0019
87 | AAACCATC | -0.0776 ± 0.02
88 | ACGGGCGG | -0.083 ± 0.0064
89 | CCCCTACG | -0.185 ± 0.019
90 | CTGTCAGA | 0.207 ± 0.025
91 | CGGCGTGC | 0.00958 ± 0.15
92 | GCGCTTAC | 0.216 ± 0.054
93 | AACACCTC | 0.481 ± 0.0063
94 | CCGCGAAC | 0.338 ± 0.0083
95 | CGCGTGAG | 0.313 ± 0.0063
96 | ACTCTTAT | -0.0294 ± 0.038
97 | ATTAACAA | 0.14 ± 0.023
98 | CGGTGTGC | 0.0403 ± 0.015
99 | CCCGACAC | 0.367 ± 0.017
100 | CGTGACAG | 0.217 ± 0.019

Row | Sequence | PBM E-score of 8-mer
101 | AGAGCAAT | -0.132 ± 0.0051
102 | ATGTCGCA | 0.231 ± 0.039
103 | AACCTTAA | -0.218 ± 0.046
104 | GAGTAAAC | -0.0192 ± 0.019
105 | CATAACAC | 0.405 ± 0.028
106 | GGGTGACC | -0.0352 ± 0.046
107 | ACACCCGG | 0.317 ± 0.042
108 | CTCAAAAG | -0.147 ± 0.012
109 | GCCTGCAC | -0.0663 ± 0.051
110 | CTTTCACC | 0.0179 ± 0.03
111 | CGAGTATC | -0.139 ± 0.032
112 | CACCTAGA | 0.294 ± 0.073
113 | AACTGACT | -0.141 ± 0.043
114 | ATTGTCAC | 0.399 ± 0.013
115 | CCCCTTTC | -0.132 ± 0.052
116 | AGGGTGAG | 0.216 ± 0.048
117 | AGGCGCTA | 0.41 ± 0.023
118 | CAGAGTCG | 0.144 ± 0.077
119 | ATGGTGCG | 0.206 ± 0.037
120 | AGATCACA | 0.342 ± 0.02
121 | CAACGGTC | 0.11 ± 0.036
122 | ACTGTCTG | 0.126 ± 0.021
123 | AACCTCAA | -0.158 ± 0.018
124 | ACGCGCCA | 0.201 ± 0.019
125 | ACGTGTCT | 0.204 ± 0.034

Row | Sequence | PBM E-score of 8-mer
126 | CCACATCC | -0.0299 ± 0.14
127 | GACGGGCC | -0.12 ± 0.046
128 | AGTAACAC | 0.3552 ± 0.0029
129 | AAGTCCCA | -0.0384 ± 0.044
130 | AAATTCTG | -0.136 ± 0.06
131 | AACACCTA | 0.4609 ± 0.0024
132 | CCACCTTA | 0.213 ± 0.01
133 | ACACTTGA | 0.347 ± 0.0096
134 | CACGGTTA | -0.0116 ± 0.056
135 | ACCAACAC | 0.273 ± 0.0089
136 | GACACCAA | 0.327 ± 0.024
137 | GCCCGACC | -0.213 ± 0.054
138 | GAGACACA | 0.15 ± 0.01
139 | CCACTTGC | 0.192 ± 0.049
140 | ACCGAGGA | -0.0878 ± 0.039
141 | ACACGTGT | 0.395 ± 0.0082
142 | AGAGTTTC | -0.243 ± 0.052
143 | ACTCTCTC | 0.0136 ± 0.068
144 | ACGGTGAC | 0.284 ± 0.0089
145 | GACTCGAC | -0.0494 ± 0.0017
146 | AAGTGTCA | 0.46288 ± 2.8e-05
147 | CCTAGCAC | 0.257 ± 0.016
148 | GATAACGC | 0.288 ± 0.011
149 | AGTTGTGA | 0.407 ± 0.0049
150 | GAGTGTCC | 0.0603 ± 0.01

Row | Sequence | PBM E-score of 8-mer
151 | TAAAGCTA | -0.171 ± 0.036
152 | CCCCTCGG | -0.255 ± 0.051
153 | CTTAGTGA | 0.0752 ± 0.0019
154 | CAGTGAGA | 0.157 ± 0.062
155 | AAGGTTAG | -0.0571 ± 0.0011
156 | CTGTTAAC | 0.312 ± 0.028
157 | AAAGTGTG | 0.441 ± 0.0064
158 | GCGCGCCA | 0.133 ± 0.087
159 | GAATCAGA | -0.0679 ± 0.055
160 | AGGTGCCG | 0.421 ± 0.0055
161 | CAAGCTTC | -0.215 ± 0.013
162 | GCTGTAAC | -0.0609 ± 0.029
163 | AGTTGCGG | 0.126 ± 0.029
164 | CCTCACCA | 0.197 ± 0.025
165 | AACAGGTC | 0.107 ± 0.0057
166 | TAAGAACA | -0.0304 ± 0.082
167 | CACACATG | 0.383 ± 0.021
168 | TCGTATCA | 0.129 ± 0.031
169 | CAGGCGTC | 0.236 ± 0.056
170 | GTGTGGAA | 0.3848 ± 0.0012
171 | ATGTTGGA | -0.0349 ± 0.065
172 | GCGCGCGA | 0.316 ± 0.041
